Source: ChEMBL document CHEMBL3988442, “University of Dundee, Small-Polar-MMV Screening Library” (2021)

Tests used:
[1] = biological target: T1, Aspartate--tRNA(Asp/Asn) ligase (Mycobacterium tuberculosis (strain ATCC 25618 / H37Rv)) (UniProt P9WFW3); test: Assay for Asp RNA synthetase-1 from Mycobacterium tuberculosis; type: functional; parameters: scale not given: direction of the effect not stated beside the values; settings: 30 µM; further: in the data most compounds retested in dose-response had high values
T1 sequence (whole entry): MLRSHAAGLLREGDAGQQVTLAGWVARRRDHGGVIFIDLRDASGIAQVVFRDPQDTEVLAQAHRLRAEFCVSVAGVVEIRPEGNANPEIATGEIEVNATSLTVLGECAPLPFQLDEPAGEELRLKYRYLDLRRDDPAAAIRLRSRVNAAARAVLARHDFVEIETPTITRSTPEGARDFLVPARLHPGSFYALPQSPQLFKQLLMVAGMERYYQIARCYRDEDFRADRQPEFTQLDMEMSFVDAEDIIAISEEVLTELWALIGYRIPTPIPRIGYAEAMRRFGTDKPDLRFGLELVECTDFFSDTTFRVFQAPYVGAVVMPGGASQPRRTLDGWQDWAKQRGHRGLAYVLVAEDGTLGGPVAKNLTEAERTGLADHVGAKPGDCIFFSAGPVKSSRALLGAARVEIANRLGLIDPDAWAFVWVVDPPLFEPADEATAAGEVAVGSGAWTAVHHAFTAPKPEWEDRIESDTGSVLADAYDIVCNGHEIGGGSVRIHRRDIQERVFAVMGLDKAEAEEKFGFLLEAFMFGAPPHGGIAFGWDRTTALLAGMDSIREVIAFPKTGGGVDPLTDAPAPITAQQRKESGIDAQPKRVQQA

[2] = biological target: Shiga toxin 2 (Escherichia coli O157:H7) (UniProt P09385+P09386); test: E. coli 0.157:H7 Shiga Toxin SOP - stx2 screening assay; type: functional; parameters: scale not given: direction of the effect not stated beside the values; settings: 30 µM

SMILES	Percent Effect [1] [%]	Percent Effect [2] [%]
O=C(NCC1OCCc2cn(CC3CC3)nc21)c1ccsc1 (stereo not given)	-3.57	-12.1
CCc1ccccc1NC(=O)N1CCn2cnc(COC)c2C1	-3.09	6.27
CS(=O)(=O)NCCCNC(=O)c1cccnc1O	5.28	-16.3
CC(C)C(=O)N1CCN(C(=O)c2cscn2)[C@H]2CS(=O)(=O)C[C@H]21	-8.33	-5.71
Cc1cnn(CC2CCCCN2Cc2noc(C3CC3)n2)c1 (stereo not given)	-2.57	26.8
CC(=O)Nc1nc(C(=O)N2CCCC(c3cc(C)[nH]n3)C2)cs1 (stereo not given)	0.141	-12.2
Cc1cc2n(n1)CC(CNC1CCN(c3ccc(F)cc3)CC1)CN2 (stereo not given)	4.19	-37.2
CCCOc1ccc(CNC(=O)N2CCC(C(N)=O)C2)cc1 (stereo not given)	0.4	-0.133
Cc1nc(C)n(C2CCCN(C(=O)Cc3n[nH]c4ccccc34)C2)n1 (stereo not given)	2.55	-3.54
CCCc1n[nH]c(C2CN(C(=O)c3cc(F)ccc3OC)CCO2)n1 (stereo not given)	0	29.8
